Many of the other results were omitted from the sample, so hits are more common in it than they were.
AMA1-RON2 inh = inhibitors of Plasmodium falciparum AMA1-RON2 interaction; AlphaScreen AMA1-biotinylated RON2 peptide binding; Potency, µM (top dose mostly 58.2 µM), most hits filed as inhibitors; hit rate 0.2% among 360,000; AID 720542; further: nearly all actives have a fitted effect of over 45% in size
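AMA1 (3D7) with his tag at 25 nM final met compounds first, then biotinylated RON2 peptide at 25 nM; detection used donor plus acceptor beads, 10 µg/mL apiece, read by AlphaScreen after 30 min at room temperature.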
AmpC no deterg = blocks E. coli AmpC beta-lactamase in detergent-free assay. P00811. AmpC nitrocefin hydrolysis, absorbance 480 nm, 0.0001% Triton. Potency, µM (series often up to 57.1 µM), usual class: inhibitors. hit rate 0.52% among 330,000. AID 485341; further: nearly all actives have a fitted effect of over 20% in size
Target sequence (P00811 whole entry, looked up): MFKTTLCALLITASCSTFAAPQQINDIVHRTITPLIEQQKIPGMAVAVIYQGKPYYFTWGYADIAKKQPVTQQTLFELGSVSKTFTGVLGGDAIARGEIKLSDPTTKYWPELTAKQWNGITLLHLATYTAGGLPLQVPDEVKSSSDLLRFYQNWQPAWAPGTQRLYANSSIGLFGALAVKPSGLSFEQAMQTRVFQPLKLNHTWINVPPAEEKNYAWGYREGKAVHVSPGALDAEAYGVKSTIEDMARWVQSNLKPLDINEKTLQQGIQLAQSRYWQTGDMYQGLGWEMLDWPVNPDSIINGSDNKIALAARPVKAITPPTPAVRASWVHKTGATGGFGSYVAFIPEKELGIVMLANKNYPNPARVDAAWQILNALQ
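20 mM phosphate pH 7.0 + 0.01% (detergent screen) or 0.0001% Triton X-100; 5.3 nM AmpC reagent; cpd preinc 15 min RT; nitrocefin (800 uM stock) to start; A480 q20 s × 4 min; Activity was normalised to no-enzyme and no-compound control wells.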
SARS PLP yeast = blocks SARS-CoV papain-like protease in a yeast assay | S. cerevisiae expressing SARS-CoV PLpro, growth rescue | Potency, µM (titrated, usually from 32.9 µM), usual class: activators | hit rate 0.19% among 330,000; calls by dose curve; further: nearly all actives have a fitted effect of over 55% in size
Cycloheximide cs = counter-screen for Shiga toxin inhibitors: cycloheximide protein synthesis inhibition. hit rate 12% among 300,000. cell reporter, cycloheximide protein synthesis inhibition counterscreen. max response, %. AID 2314; in the data active means max response mostly above about 13%, no sharp cut-off; inactive means mostly below about 14%; further: read at 38.3 µM for the half of the compounds with a filed dose
AmpC detergent = inhibitors of E. coli AmpC beta-lactamase with detergent; P00811; AmpC hydrolysis of nitrocefin, absorbance 480 nm, 0.01% Triton; Potency, µM (titrated, usually from 114 µM), actives largely listed as inhibitors; hit rate 0.041% among 370,000; AID 485294; further: nearly all actives have a fitted effect of over 25% in size
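AmpC (5.3 nM in the dispensed reagent) in 20 mM phosphate pH 7.0 with 0.01% (detergent screen) or 0.0001% Triton X-100 was preincubated with compounds for 15 min at room temperature. Nitrocefin was then added from an 800 uM solution, and hydrolysis was followed at 480 nm.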
Shiga toxin inh = inhibitors of Shiga toxin in Vero cells; inhibition, % at 38.7 µM; hit rate 9.2% among 290,000; Vero cells, Shiga toxin protein synthesis inhibition reporter; in the data active means inhibition mostly above about 28%, no sharp cut-off; inactive means mostly below about 43%
Hits are given with their value; n = inactive; u = inconclusive; x = no result given; [ ] = remark or other dose. Unless noted, the call rests on the fitted dose curve; in most records, active means well fitted curve in the direction sought with a large enough effect; inconclusive means small, poorly fitted or top-dose-only effect, or another doubt; inactive means no such curve, though single readings can be large; an effect the other way counts as inactive or inconclusive.

SMILES	AMA1-RON2 inh	AmpC no deterg	SARS PLP yeast	Cycloheximide cs	AmpC detergent	Shiga toxin inh
Cc1ccc(NC(=S)N2CCCCC2)cc1C	n	n	n	20.2	n	42.8
O=C(Nc1nccs1)c1ccc(COc2ccccc2)o1	n	n	n	50	n	84
C=CCn1c(SCC(=O)Nc2ccc(-c3nc4ccc(C)cc4s3)cc2)nnc1-c1ccccc1	n	n	n	42	u	84
CC(=O)NC(=S)Nc1ccc(-c2nc3ccc(C)cc3s2)cc1	n	n	n	27.4	n	79.7
NNc1ccc(Cl)nn1	n	n	n	22	n	n
O=C(CSc1nnc(-c2cccnc2)o1)c1cc2ccccc2oc1=O	n	n	n	n	n	n
c1ccc2nc(SCc3cn4ccccc4n3)cnc2c1	n	n	n	39.9	n	63.6
CC12CC(c3ccccc3O1)C(C(=O)OCc1ccccc1)C(=O)N2 (stereo not drawn)	n	n	n	n	n	n
CC(=O)CSc1nc2ccccc2o1	n	n	n	27	n	57
Cc1c(C(=O)N2CCN(c3ccccc3)CC2)oc2c(F)cccc12	n	n	n	32.3	n	n
C/C(=N/NC(=O)c1cc(-c2ccc(Br)s2)[nH]n1)c1ccco1	n	n	n	n	n	n
C=CCn1nnc2sc3c(c2c1=O)CCC(C)C3 (stereo not drawn)	n	n	n	29	n	49
Cn1c(SCC(=O)c2ccccc2)nnc1-c1cccnc1	n	n	n	54	n	67
Oc1c(Cl)cc(Cl)cc1C1=NNC(c2ccc(Cl)cc2)C1 (stereo not drawn)	n	u	n	30.8	n	73.2
O=C(NC1CCS(=O)(=O)C1)c1c(NC(=O)C2COc3ccccc3O2)sc2c1CCCC2 (stereo not drawn)	n	n	n	n	n	n
CS(=O)(=O)c1ccccc1COC(=O)Nc1ccc(Cl)cc1	n	n	n	20.9	n	n
Cc1cc(C)c(C#N)c(SCC(=O)Nc2ccccc2C#N)n1	x	x	x	x	n	x
COc1ccc(C(=O)NC(=S)N2CCN(c3ccccc3OC)CC2)cc1	n	n	n	n	n	n
N#Cc1ccsc1NC(=O)CSc1ncnc2ccccc12	n	n	n	14.7	u	n
O=C(O)c1ccnc(SCC(=O)c2ccccc2)c1	n	n	n	n	n	n
CC1Cc2cc(/C(O)=C3/C(=O)C(=O)N(CCN4CCOCC4)C3c3ccc([N+](=O)[O-])cc3)ccc2O1 (stereo not drawn)	n	n	n	15.3	u	n
CCc1nc2c(OCc3ccc(F)c(F)c3)cccn2c1N(C)C(=O)c1ccc(C)cc1	n	x	x	x	x	x
COc1cc(C(=O)NCCC(=O)N2CCN(C)CC2)cc(OC)c1OC	n	n	n	n	n	n
O=c1c2ccccc2nc2n1CCO2	n	n	n	n	n	n
COc1ccc(CNS(=O)(=O)c2ccc(-c3cc(C)no3)cc2)cc1	n	n	n	n	n	n
SMILES	AMA1-RON2 inh	AmpC no deterg	SARS PLP yeast	Cycloheximide cs	AmpC detergent	Shiga toxin inh
CC(C)c1ccc2nc(NC(=O)C3CC3)sc2c1	n	n	n	52.3	n	70.1
CCc1c(C)nc2[nH]nc(-c3ccccc3)n2c1=O	n	n	n	15	n	n
Cc1ccc(Nc2nnc(-c3ccccc3N)o2)cc1C	n	n	n	26	n	41
CC(Oc1ccc2c3c(c(=O)oc2c1)CCC3)C(=O)NC1CCN(Cc2ccccc2)CC1 (stereo not drawn)	n	n	n	n	n	n
CC(=O)c1cnc2sccn2c1=O	n	n	n	n	u	n
O=C(Nc1cccc(O)c1)c1cc(-c2cccs2)on1	n	n	n	30	n	77
O=C(NC1CCCCC1)c1ccc2ccccc2c1O	n	x	x	x	x	x
O=C(Nc1cccc(Cl)c1N1CCCC1)c1cccc(-c2cc3ccccc3oc2=O)c1	n	n	n	26	n	n

Assay outcomes deposited in PubChem BioAssay by National Center for Advancing Translational Sciences (NCATS).
